CF NFkB block: inhibitors of cystic fibrosis induced NF-kB | inhibition, % at 5 µM | KKLEB NF-kB-GFP reporter, PAF-induced, GFP fluorescence overnight | actives 0.86% (n = 360,000) | AID 588850;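 active = at least 50% inhibition at 5 µM, scaled per plate between neutral and stimulator controls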;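 note: PAF is a Pseudomonas aeruginosa culture filtrate used as stimulus; plate controls were PAF-stimulated DMSO wells for no effect and unstimulated DMSO wells for full effect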
TRAIL sens C8: caspase-8 TRAIL sensitization | NB7+C8 cells + TRAIL, ATPlite viability luminescence | inhibition (viability loss, TRAIL sensitization), % at 10 µM | actives 1% (n = 360,000) | AID 624354;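 active = compounds causing at least 50% loss of cell viability in the single-dose screen, relative to plate controls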
HIF-2a inh: HIF-2a inhibition | 786-0 RCC cells HIF-2a reporter, luciferase luminescence, overnight | inhibition, % at 18.8 µM | actives 0.72% (n = 360,000);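 active = inhibition of the luminescence signal of 40% or more relative to plate controls, in a single-dose primary screen at 18.75 µM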
Peg3 promoter: inhibitors of Peg3 promoter. actives 1.7% (n = 360,000). HeLa PEG-Prom luciferase reporter, luminescence, overnight. inhibition, % at 20 µM;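 active = inhibition of at least 50% at 20 µM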
PPC-1+TRAIL kill: PPC-1 cancer cell killing with TRAIL present | PPC-1 cells + TRAIL, ATPLite viability luminescence | cell killing (% activity), % at 4 µM or 5 µM | actives 0.41% (n = 220,000) | AID 1443;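 active = cell killing above 50% in the first pass at 4 µM, then a duplicate retest at 5 µM averaging 50% or more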;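 note: plate controls were cells with TRAIL plus DMSO for no effect and medium-only wells lacking cells for full effect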
KKLEB tox: counter-screen for CF NF-kB inhibitors: cytotoxicity; KKLEB CF airway cells viability, ATPlite luminescence, overnight; hits give low values; cells stimulated with P. aeruginosa culture filtrate; activity change (cytotoxicity), % at 5 µM; actives 0.36% (n = 360,000);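 active = corrected activity change at or below -50% at 5 µM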
Active calls of the source: *; · = no result given. An excerpt weighted towards active compounds, which were near 3.1% of everything screened.

SMILES | CF NFkB block | TRAIL sens C8 | HIF-2a inh | Peg3 promoter | PPC-1+TRAIL kill | KKLEB tox
COc1ccc(C(NC(=O)C2CCN(CCOc3ccc(Cl)cc3Cl)CC2)c2ccccc2C)cn1 (stereo not drawn) | 13 | 6 | -17 | 1 | · | -24
CCCCC(=O)Nc1cc2nn(-c3ccc(OC)cc3)nc2cc1C | 7 | -21 | -97 | -84 | 14 | -5
Cc1c(Cl)cccc1Nc1nc(N)nc(CSc2ncccn2)n1 | -11 | 91* | -178 | -208 | -10 | -5
CCOC(=O)[C@]12CCCC=C1N(Cc1ccc(Cl)cc1Cl)C(=O)[C@H](CC(=O)NCc1cccc3ccccc13)C2 | · | 0 | 9 | · | · | ·
COc1ccc2[nH]c3c(NCCC4=CCCCC4)ncnc3c2c1 | 16 | 54* | -246 | -129 | · | -14
CC(=O)O[C@]1(C(C)=O)CCC2C3C=C(C)C4=CC(=O)CC[C@]4(C)C3CC[C@@]21C (stereo partly drawn) | 52* | 3 | 30 | -4 | · | 5
CCCCC1CCC(C(=O)N(CCC(C)C)c2c(N)n(CCCC)c(=O)[nH]c2=O)CC1 (stereo not drawn) | -4 | 52* | 13 | 98* | · | -1
O=C(NC(=O)c1ccccc1)Nc1ccccc1 | -10 | 54* | -86 | -89 | · | 8
Cc1cc(C)cc(NC(=O)CCc2nc3sc4c(c3c(=O)[nH]2)CCCC4)c1 | -2 | -10 | 4 | 84* | · | -5
COCC(C)N1C(=O)Cc2c1nc(N)c1c(N)nc(N3CCN(c4ccccc4F)CC3)c(C#N)c21 (stereo not drawn) | 6 | 14 | 21 | 55* | -10 | -15
CCC1(CC)CNC(=O)NC1 | 17 | -2 | 0 | -9 | · | -1
Cc1ccc(NC(=S)N/N=C/c2ccc(Cl)c([N+](=O)[O-])c2)cc1 | -13 | -21 | -19 | 86* | -13 | 17
COc1cccc(C(=O)Nc2cccc(-c3ccc(N4CCOCC4)nn3)c2)c1OC | 13 | 67* | -172 | -161 | · | -24
CCNS(=O)(=O)c1ccc(CCC(=O)Nc2cc(Cl)ccc2Oc2ccccc2)cc1 | 15 | -30 | 24 | 63* | -16 | -14
NC(COCc1ccccc1)c1csc(Nc2ccccn2)n1 (stereo not drawn) | 13 | -8 | -31 | -17 | · | -6
O=C1O[C@@H](c2ccccc2)C[C@@H](O)C(=O)CCc2ccccc21 | · | -12 | 2 | · | · | ·
CC(C)c1ccc(/C=C/C(=O)Nc2nncs2)cc1 | 5 | 74* | -65 | -37 | 29 | -20
C/C(=N\NC(=O)c1cc(O)ccc1O)c1cccc(NC(=O)c2ccc(Cl)cc2)c1 | 22 | 58* | -170 | -152 | · | -6
CC(C)C(=O)N1CCC1(C)C(=O)Nc1ccc2[nH]ccc2c1 (stereo not drawn) | 10 | -40 | 10 | 2 | · | 14
CCCS(=O)(=O)NC(=O)C1(C)CCCN(C(=O)c2ccc3ccccc3n2)C1 (stereo not drawn) | -19 | -10 | 19 | 17 | · | 6
CC(C)(C)OC(=O)NCc1ccc(CNC(=O)c2[nH]cnc2C(=O)Nc2ccccc2F)cc1 | 18 | 56* | 3 | 39 | · | -6
O=[N+]([O-])c1ccc(-c2cnc(SC(c3ccccc3)c3ccccc3)[nH]2)cc1 | -24 | 5 | 9 | 53* | 13 | 2
CCCNC(=O)C1(C)CCCN(C(=O)c2ccc(OC(F)F)cc2)C1 (stereo not drawn) | -9 | -2 | 4 | 0 | · | 2
Cc1onc(-c2c(F)cccc2Cl)c1C(=O)Nc1nc2ccccc2[nH]1 | -14 | 49* | -79 | -26 | -11 | 2
Cc1ccc(-n2ncc(C(=O)Nc3cc(Cl)cc(Cl)c3)c2C2CCNCC2)cc1C | 37 | -3 | -15 | 60* | 20 | -42
SMILES | CF NFkB block | TRAIL sens C8 | HIF-2a inh | Peg3 promoter | PPC-1+TRAIL kill | KKLEB tox
COc1cccc(CNC(C)(C)CO)c1OCc1ccc(Cl)cc1 | -3 | -7 | 12 | 12 | 13 | -2
CC1=CC(=O)C=C(C)C1=NOS(=O)(=O)c1ccccc1 | 21 | 17 | 63* | 82* | 2 | -7
CCOC(=O)/C=c1/s/c(=C/c2ccc3cc(OC)ccc3c2)c(=O)n1CC(=O)NCc1ccc2c(c1)OCO2 | -2 | -6 | 11 | 4 | · | -3
COc1cc(-c2c(C#N)c(N)nc(SCc3ccncc3)c2C#N)cc(OC)c1OC | 1 | -1 | 36 | 31 | -7 | -6
Cc1ccc(-c2cc(C(=O)NCc3ccccn3)c3ccccc3n2)cc1C | -12 | 41 | -200 | -185 | 28 | -6
COc1ccc(CCC(=O)OCC(=O)NCc2ccccc2)cc1 | 9 | 3 | 17 | 18 | · | -4
Oc1ccc(C[C@H]2CNCCN2CCCCC2CCCCC2)cc1 | 18 | 23 | -3 | 106* | · | -31
COC(=O)[C@]1(C)CCC[C@@]2(C)C3CC[C@@]4(C)C[C@]3(CCC21)CC(=O)N4 (stereo partly drawn) | 32 | -6 | 12 | 3 | · | -5
COC(=O)C[C@H]1C=C[C@H](NC(=O)c2ccccn2)[C@@H](CO)O1 | · | 2 | 3 | · | · | ·
CC(=O)c1cccc(NC(=O)CSc2ccc(-c3ccc4c(c3)OCO4)nn2)c1 | -18 | 64* | -119 | -96 | 28 | 7
Clc1nc(-c2ccccn2)nc2scc(-c3ccccc3)c12 | -16 | 46 | -120 | -34 | 72* | -12
COc1ccccc1CNC(=O)COC(=O)c1cnc(C)cn1 | 2 | -15 | 3 | 0 | · | -2
CCn1cc(C(=O)NCc2cccc(F)c2)c(=O)c2cc(F)c(N3CCN(C(=O)c4ccco4)CC3)cc21 | 4 | 32 | 18 | 55* | 22 | -1
NC(c1ccncc1)c1ccc(Cl)cc1 (stereo not drawn) | 5 | -3 | 3 | 9 | · | 3
CCOC(=O)[C@]12CCCC=C1N(Cc1ccco1)C(=O)[C@H](CC(=O)NCc1cccc3ccccc13)C2 | · | -6 | 10 | · | · | ·
Cc1ccn2c(c1)nc(=S)n2C(=O)c1ccccc1 | -10 | 89* | 48* | -10 | 82* | -51*
C(=N\NC1=NCCN1)/c1ccncc1 | -6 | -12 | 13 | 3 | · | 6
COc1ccc2ccccc2c1/C=N/NC(=O)c1ccc(C)nc1 | -10 | -2 | -11 | -3 | · | -3
CN(C)CCCN(C(=O)c1cc(-c2cccs2)nc2ccccc12)c1nc2ccc(F)cc2s1 | 43 | 25 | -13 | 112* | · | -34
CC(NC(=O)Nc1nnc(C(F)(F)F)s1)(C(F)(F)F)C(F)(F)F | 46 | 51* | 1 | 23 | 8 | -1
CCc1cc(C(=O)O)c(NC(=O)C(c2ccccc2)c2ccccc2)s1 | -2 | -4 | 15 | 15 | 10 | -66*
O=C(NCc1ccc(F)cc1F)[C@@H]1CCCN1C(=O)[C@@H]1CCCN1C(=O)c1ccc(Cl)cc1 | · | -2 | 3 | · | · | ·
COc1ccccc1NS(=O)(=O)c1cc(NC(=O)c2ccc(Cl)nc2)ccc1Cl | -14 | 34 | 20 | 50* | 24 | 15

Assay outcomes deposited in PubChem BioAssay by Sanford-Burnham Center for Chemical Genomics.
